Data from the OligoGym collection.

Target: FXN
Assay: pooled miR-30 sensor sort-seq; sequence = guide strand
Conditions: shRNA
Note: reference of the scale not given here.

Row | Sequence | sensor-assay potency score (higher = more potent)
1 | TTGGTTTTTAAGGCTTTAGTGA | -0.944
2 | TTTTTGACATTCCAAATCTGGT | -1.15
3 | TTGTTTGGCGTCTGCTTGTTGA | -0.937
4 | TGGTCTCATCTAGAGAGCCTGG | -1.32
5 | TAGGTGGTCTCATCTAGAGAGC | -1.48
6 | TCTGCTAGTCTTTCATAGGTGG | 0.437
7 | TTGCTTGTTTGGCGTCTGCTTG | -0.812
8 | TTTGACATTCCAAATCTGGTTG | -0.256
9 | TAAGGCTTTAGTGAGCTCTGCG | 0.283

Target: FXR1
Assay: as above
Conditions: shRNA

Row | Sequence | sensor-assay potency score (higher = more potent)
10 | TTTCTTGAATAACTTTGCCATT | -1.55
11 | TATTTTATAACACAGTAGGTGT | -0.648
12 | TATTAATCTTTTCTTCTCCTGG | -0.0994
13 | TTCATTTCTGGACATAAGCATC | -1.34
14 | TTGAGCACAGAACTGATGGAGG | -0.647
15 | TTCAATCACATCTTTTGCCATT | -1.45
16 | TTATTTTCAAAAACAACTGTAA | -0.406
17 | TTGCTCTTGAATATACCTCTAC | -0.669
18 | TAAGCATCAACTTCGTACGAAT | -0.962
19 | TGTCTCGATCATCTTCTCCTGC | 0.196
20 | TATACCTCTACTTCATCTCCTT | 0.473

Target: FYTTD1
Assay: as above
Conditions: shRNA

Row | Sequence | sensor-assay potency score (higher = more potent)
21 | TGCTACTACATCGTCTAGCAGT | -0.935
22 | TAGTCTTGGAAAATTCTGCTTC | 0.266
23 | TAGGTCTCTTGAGAACTGCTAC | -0.309
24 | TTCTGTATTCAACTGGGCCTGC | -0.211
25 | TTAAAAATGAAGGTACAGCAGT | -0.441
26 | TTATTTTTTCTGCTTAGCTGGC | -0.29
27 | TATTCTTGTCACTTAGAGGTGG | 0.0654
28 | TTTAATTTATTTCCACTCCTGG | -0.341
29 | TAGCTGGCTAGGTCTCTTGAGA | -1.72
30 | TTCTCTTTGCTACTACATCGTC | -0.513
31 | TTGTATGTGAGAGTGGCTCTTT | -0.0403
32 | TACTACATCGTCTAGCAGTTGT | 0.276

Target: FZD1
Assay: as above
Conditions: shRNA

Row | Sequence | sensor-assay potency score (higher = more potent)
33 | TACTTAATCATGAAGACCGTGA | -0.126
34 | TTTGCTGTTGGTGAGCCTCGTG | -0.218
35 | TTTCACTAGAGGGTAGAACTGG | -0.532
36 | TTGCTGTTGGTGAGCCTCGTGT | -1.11
37 | TTGAGGGTCTTGCCGGACCAGA | -1.52
38 | TAGAACTTCCTCCAGGAGTTGA | -0.794
39 | TTCACTAGAGGGTAGAACTGGT | 0.461
40 | TACAGCACGCTGAAGACGCCAA | -0.38
